The target of experiment [1] is Luciferin 4-monooxygenase (Photinus pyralis) (UniProt P08659). The experiment is described as follows: Primary firefly luciferase (FLuc) qHTS assay for identification of artifact compounds. (AID 1845220). Also: nearly all actives have a fitted effect of over 60% in size. Also: potency is read from the fitted curve at half-maximal effect. Put shortly:
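D-luciferin and ATP (10 uM each, final) in Tris acetate buffer pH 7.6 were incubated with compounds for 15 min at room temperature. The reaction was started with 10 nM Photinus pyralis luciferase and luminescence read after 5 min. Percent inhibition was fitted to a 4-parameter Hill equation.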

Experiment [2] in a line: Primary fluorescence-based thiol-reactive (MSTI) qHTS assay for identification of artifact compounds. (AID 1845221).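 Also: series mostly up to about 54 µM; thiol-reactive compounds lower the probe fluorescence signal; nearly all actives have a fitted effect of over 65% in size.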 Put shortly: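 MSTI probe at 4 uM final in 2% DMSO/PBS pH 7.4; compounds, 1 h at room temperature in dark. Fluorescence Ex/Em 525/598 nm, normalised to Acetyl-MSTI and MSTI, fitted to 4-parameter Hill.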
Experiment [3] relates to Nanoluciferase (engineered Oplophorus gracilirostris luciferase). The experiment is described as follows: Primary Nanoluciferase (NLuc) qHTS assay for identification of artifact compounds. (AID 1845222). Also: series mostly up to about 54 µM. Put shortly:
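Diluted conditioned medium from NLuc-expressing S16 cells treated with compounds for 15 min at room temperature, then Nano-Glo substrate added; luminescence read after 5 min. Percent inhibition versus no-enzyme and DMSO controls fitted to 4-parameter Hill equation.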

Experiment [4] can be described thus: Primary redox qHTS assay for identification of artifact compounds. (AID 1845223). In a few lines:
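Amplex Red (25 uM) and HRP (250 mU/mL) in HBSS, with compounds for 15 min, then 250 uM DTT for 30 min, room temperature, dark. Fluorescence 525/598 nm read; normalized to DMSO and 10 uM DA3003; Hill fit.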

Experiment [5] can be described thus: Quantitative High-Throughput drug screen in 47 multiple myeloma cell lines against the NCATS MIPE library collection: FR4_PLB cell viability assay (AID 1918924; also: nearly all actives have a fitted effect of over 35% in size; also: potency is read from the fitted curve at half-maximal effect). Put shortly: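 Inhibition of cell viability is measured here. Each line was plated at 500 cells per well, treated with MIPE 4.0 drugs, kept 48 hours at 37C, then assayed for ATP content by CellTiter-Glo luminescence.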

Experiment [6] can be described thus: Quantitative High-Throughput drug screen in 47 multiple myeloma cell lines against the NCATS MIPE library collection: EJM_DSMZ cell viability assay (AID 1918926; also: nearly all actives have a fitted effect of over 30% in size; also: potency is read from the fitted curve at half-maximal effect). Put shortly: (§1)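 Relative luminescence from CellTiter-Glo served as the viability signal, referenced to DMSO-treated (100%) and cell-free medium (0%) controls. Treatment lasted 48 hours at 37C with 500 cells per well.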

A short description of experiment [7]: Quantitative High-Throughput drug screen in 47 multiple myeloma cell lines against the NCATS MIPE library collection: AMO1_DSMZ cell viability assay (AID 1918927; also: nearly all actives have a fitted effect of over 30% in size; also: potency is read from the fitted curve at half-maximal effect). Put shortly: as §1
A short description of experiment [8]: Quantitative High-Throughput drug screen in 47 multiple myeloma cell lines against the NCATS MIPE library collection: ARP1_JJKsccF8 cell viability assay (AID 1918928; also: nearly all actives have a fitted effect of over 40% in size; also: potency is read from the fitted curve at half-maximal effect). Put shortly: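 Luminescence from CellTiter-Glo, taken after 5 min at room temperature, reports cellular ATP as viability. Cells (500 per well) had been treated 48 h at 37 °C with MIPE 4.0 compounds, scaled between DMSO and medium-only controls.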

Experiment [9] is described as follows: Quantitative High-Throughput drug screen in 47 multiple myeloma cell lines against the NCATS MIPE library collection: Delta47_JCRB cell viability assay (AID 1918925; also: nearly all actives have a fitted effect of over 45% in size; also: potency is read from the fitted curve at half-maximal effect). Put shortly:
as §1

Experiment [10] can be described thus: Quantitative High-Throughput drug screen in 47 multiple myeloma cell lines against the NCATS MIPE library collection: ARD_JJKsccE7 cell viability assay (AID 1918929; also: potency is read from the fitted curve at half-maximal effect). Put shortly: as §1

Here are results for 19 molecules from PubChem BioAssay (NCATS).

Records with an inconclusive call do not appear. Calls of active or inactive are those of the source. Calls follow the shape of the dose curve; as a rule, active = well fitted curve in the direction sought with a large enough effect; inconclusive = small, poorly fitted or top-dose-only effect, or another doubt; inactive = no such curve, though single readings can be large; an effect the other way counts as inactive or inconclusive.

As for `CCC[C@H]1C[C@H](C(=O)N[C@@H]([C@@H]2O[C@@H](SC)[C@@H](O)[C@@H](O)[C@@H]2O)[C@H](C)Cl)N(C)C1`, the Potency entry in experiment [1], in experiment [2], in experiment [4], in experiment [5], in experiment [6] and in experiment [7] was “inactive” throughout. For the same molecule, the Potency entry in experiment [8] is “inactive”. For the same molecule, in [3], the outcome was inactive.
As to `CCOC(=O)[C@@H](N)Cc1ccc(-c2cc(O[C@H](c3ccc(Cl)cc3-n3ccc(C)n3)C(F)(F)F)nc(N)n2)cc1`, the Potency result in [1], in experiment [2] and in [4] was “inactive” in each case. Also, the molecule was called inactive in experiment [3]. Besides, the Potency in experiment [5] is 23.5 µM (active); in experiment [9], 23.5 µM (active); in [6], 18.7 µM (active); in [7], 9.35 µM (active); in experiment [8], 14.8 µM (active); in experiment [10], 9.35 µM (active).
Take `CC1=C(C(=O)Nc2cc3cn[nH]c3cc2F)C(c2ccc(Cl)cc2F)N=C(c2ccnc(Cl)c2)N1` (centres undefined): the Potency result in experiment [1], in experiment [2] and in experiment [4] was “inactive” throughout. Moreover, the Potency is 11.8 µM (active) in [9], 14.8 µM (active) in experiment [7] and 20.9 µM (active) in [10].
On to `C[C@@H](Cc1cc2c(c(C(N)=O)c1)N(CCCO)CC2)NCCOc1ccccc1OCC(F)(F)F`, for which the Potency entry in experiment [1], in [2], in experiment [4], in experiment [5], in experiment [6] and in experiment [7] was “inactive” in each case. In experiment [8], the Potency entry was “inactive”. Besides, in experiment [3], the call was inactive. For the same molecule, the Potency in experiment [9] was 11.8 µM (active).
In the case of `Cc1ccccc1C(=O)Nc1ccc(C(=O)N2CCCC(O)c3cc(Cl)ccc32)c(C)c1` (centres undefined), the Potency entry in [1], in experiment [2], in experiment [4], in [5], in experiment [9] and in experiment [8] was “inactive” throughout. Further, the molecule was classed as inactive in experiment [3]. Moreover, the Potency in experiment [6] was 20.9 µM (active).
For the molecule `O=C(Nc1cc2cc[nH]c2cn1)c1ccccc1`, the Potency in experiment [1] is 2.39 µM (active); in [5], 14.8 µM (active); in experiment [9], 9.35 µM (active); in experiment [6] it was 8.33 µM (active); in [7], 10.5 µM (active); in experiment [10] it was 10.5 µM (active). Moreover, the Potency result in [2] and in experiment [4] was “inactive” in each case. Besides, the outcome in experiment [3] was inactive.
On to `C=CC(=O)Nc1ccc2ncnc(Nc3ccc(OCc4cccc(F)c4)c(Cl)c3)c2c1`, for which the Potency result in experiment [1], in experiment [2] and in [4] was “inactive” throughout. The Potency in [5] is 6.62 µM (active); in experiment [9] it was 0.187 µM (active); in experiment [6] it was 5.26 µM (active); in experiment [7], 0.0209 µM (active); in experiment [8], 0.296 µM (active); in [10] it was 0.0418 µM (active).
As to `FC(F)c1nc2ccccc2n1-c1nc(N2CCOCC2)nc(N2CCOCC2)n1`, the Potency result in experiment [1], in [2] and in experiment [4] was “inactive” each time. For the same molecule, the outcome in experiment [3] was inactive. The Potency in experiment [5] was 0.743 µM (active); in experiment [7], 0.209 µM (active); in experiment [8], 0.166 µM (active).
Consider `CS(=O)(=O)N1CCc2c(-c3cnc(N)nc3)nc(N3CCOCC3)nc21`, for which the Potency entry in [1], in experiment [2] and in [4] was “inactive” in each case. In addition, in experiment [3], the molecule was called inactive. The Potency in experiment [5] was 0.59 µM (active); in experiment [9] it was 0.148 µM (active); in experiment [6] it was 2.09 µM (active); in experiment [8], 0.0418 µM (active).
Turning to `Nc1ccn(C2CO[C@H](CO)O2)c(=O)n1` (some centres undefined), the Potency entry in [1], in experiment [2], in experiment [4], in experiment [5], in experiment [6] and in experiment [7] was “inactive” in each case. The Potency result in experiment [10] was “inactive”. The molecule was called inactive in experiment [3].
In the case of `O=C(O)c1ccc(Nc2ncc3c(n2)-c2ccc(Cl)cc2C(c2c(F)cccc2F)=NC3)cc1`, the Potency entry in experiment [1], in experiment [2], in experiment [4] and in experiment [5] was “inactive” in each case. For the same molecule, in experiment [3], the molecule was classed as inactive. Also, the Potency in experiment [9] is 0.935 µM (active); in [6] it was 23.5 µM (active); in experiment [7] it was 0.187 µM (active); in [8], 0.0105 µM (active).
`COc1cc(CCc2cc(NC(=O)c3ccc(N4C[C@@H](C)N[C@@H](C)C4)cc3)n[nH]2)cc(OC)c1`: the Potency entry in [1], in experiment [2] and in experiment [4] was “inactive” in each case. The Potency is 18.7 µM (active) in [5]; 14.8 µM (active) in experiment [9]; 18.7 µM (active) in [6]; 18.7 µM (active) in [7]; 18.7 µM (active) in experiment [8]; 16.6 µM (active) in experiment [10].
For `Oc1ccc([C@@H]2Oc3ccc(O)cc3[C@@H]3CCC[C@@H]32)cc1`, the Potency result in experiment [1], in [2], in experiment [4], in experiment [7] and in [10] was “inactive” each time. Besides, the call in experiment [3] was inactive. Besides, the Potency in [8] was 23.5 µM (active).
On to `N#Cc1c(C2CCNCC2)cc(-c2c(O)cccc2OCC2CC2)nc1N`, for which the Potency entry in experiment [1], in experiment [2] and in experiment [4] was “inactive” throughout. The outcome in [3] was inactive. Moreover, the Potency is 23.5 µM (active) in [5]; 16.6 µM (active) in [9]; 18.7 µM (active) in experiment [6]; 13.2 µM (active) in experiment [7]; 3.72 µM (active) in [10].
With `FC(F)(F)c1ccc(Nc2nc3ccc(Oc4ccnc(-c5ncc(C(F)(F)F)[nH]5)c4)cc3[nH]2)cc1`, the Potency result in experiment [1], in [2] and in [4] was “inactive” throughout. Also, in [3], the result was inactive. The Potency is 18.7 µM (active) in experiment [5], 16.6 µM (active) in experiment [7], 20.9 µM (active) in experiment [8] and 14.8 µM (active) in [10].
Consider `Nc1ccc(C(=O)Nc2cccc(-c3nc(N4CCOCC4)c4oc5ncccc5c4n3)c2)cn1`, for which the Potency entry in experiment [1], in experiment [2] and in [4] was “inactive” each time. The result in [3] was inactive. Besides, the Potency is 18.7 µM (active) in [5]; 0.935 µM (active) in experiment [9]; 16.6 µM (active) in [6]; 6.62 µM (active) in experiment [7]; 6.62 µM (active) in [8]; 1.66 µM (active) in experiment [10].
With `Cn1cc(-c2ccc3ncc(Cc4ccc5ncccc5c4)n3n2)cn1`, the Potency result in experiment [1], in [2], in [4], in [5], in experiment [6] and in experiment [8] was “inactive” each time. The Potency entry in experiment [10] was “inactive”. For the same molecule, the molecule was classed as inactive in experiment [3].
In the case of `Cn1cnc2c(F)c(Nc3ccc(Br)cc3F)c(C(=O)NOCCO)cc21`, the Potency entry in experiment [1], in experiment [2], in experiment [4], in experiment [5], in experiment [9] and in experiment [6] was “inactive” in each case. Further, the Potency result in experiment [8] is “inactive”. Also, in experiment [3], the call was inactive. The Potency in experiment [7] is 1.05 µM (active); in experiment [10], 0.0033 µM (active).
For `Cc1cnc(Nc2ccc(CN3CCOCC3)cc2)nc1Nc1cccc(S(=O)(=O)NC(C)(C)C)c1`, the Potency result in experiment [1], in [2] and in [4] was “inactive” each time. Besides, the result in [3] was inactive. Also, the results for the Potency in [5], in experiment [9] and in experiment [8] were 2.64 µM (active), 1.87 µM (active) and 3.32 µM (active), respectively.
